Laboratory results from PubChem BioAssay (EPA / NIEHS).
Active and inactive are the calls of the source. Rule for the calls: active = hit-call score of the fitted dose curve at least 0.9, where 1 is the maximum; inactive = score below 0.9.

Key:
[1] = ATG_E_Box_CIS: Attagene CIS-FACTORIAL HepG2 Assay for human Enhancer Box (E-box) (AID 2282936); settings: HepG2 E-box cis-reporter transcription, actives raise or lower the signal
Procedure, shortened: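 In this cell-based setup, HepG2 cells bearing transfected promoter-driven reporter units were exposed to chemicals for 24 h; reporter transcripts were amplified, 6-FAM-labelled, cut with HpaI and sized by capillary electrophoresis.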

[2] = ATG_M_61_CIS: Attagene CIS-FACTORIAL HepG2 Assay for M61 Transcription Factor (Internal Marker) (AID 2282937); settings: HepG2 Attagene CIS-FACTORIAL M61 internal marker reporter; actives raise or lower the signal
Procedure, shortened: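 Fluorescence from labelled cDNA fragments, separated by capillary electrophoresis, quantifies reporter induction. HepG2 cells bearing transiently transfected cis-promoter MRTUs were incubated with test chemical for 24 h; DMSO defined baseline for gain/loss fitting.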

[3] = ATG_EGR_CIS: Attagene CIS-FACTORIAL HepG2 Assay for human Early Growth Response 1 (EGR1) (AID 2282938); settings: HepG2 Attagene CIS-FACTORIAL EGR reporter mRNA; actives raise or lower the signal
Procedure, shortened: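 Cell-based multiplex transcription assay: HepG2 carrying transfected cis-element reporter units, 24 h chemical treatment. Fluorescence from capillary electrophoresis of RT-PCR products gives mRNA levels; fitting is bidirectional relative to DMSO.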

[4] = ATG_Ets_CIS: Attagene CIS-FACTORIAL HepG2 Assay for human Erythroblast Transformation Specific (ETS) (AID 2282941); settings: HepG2 ETS cis-reporter transcription, actives raise or lower the signal
Procedure, shortened: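 Endogenous transcription factor activity read as reporter mRNA via RT-PCR and capillary electrophoresis, with gain or loss fitted bidirectionally against DMSO. Human HepG2 liver cells, transiently transfected CIS reporter constructs, 24 h exposure.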

[5] = target: Hepatocyte nuclear factor 3-beta (Homo sapiens) (UniProt Q9Y261); experiment: ATG_FoxA2_CIS: Attagene CIS-FACTORIAL HepG2 Assay for human Forkhead box A2 (FOXA2) (AID 2282942); settings: HepG2 cis-reporter transcription factor activity, 24 h; actives raise or lower the signal
Chain of Hepatocyte nuclear factor 3-beta (Homo sapiens) (Q9Y261 whole entry, looked up): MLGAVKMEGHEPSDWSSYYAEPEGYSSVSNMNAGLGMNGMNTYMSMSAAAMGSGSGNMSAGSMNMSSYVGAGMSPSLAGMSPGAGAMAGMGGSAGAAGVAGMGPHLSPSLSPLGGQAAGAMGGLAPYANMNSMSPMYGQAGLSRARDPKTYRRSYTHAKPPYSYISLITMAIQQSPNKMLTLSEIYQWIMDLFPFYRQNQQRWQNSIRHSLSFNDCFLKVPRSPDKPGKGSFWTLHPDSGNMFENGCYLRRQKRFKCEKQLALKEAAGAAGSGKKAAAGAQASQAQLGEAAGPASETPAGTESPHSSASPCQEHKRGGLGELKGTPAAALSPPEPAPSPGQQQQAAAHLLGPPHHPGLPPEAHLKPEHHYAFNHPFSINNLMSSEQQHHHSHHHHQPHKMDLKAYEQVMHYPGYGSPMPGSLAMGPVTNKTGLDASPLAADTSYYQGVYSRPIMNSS
Procedure, shortened: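 In transiently transfected human HepG2 cells, promoter-driven reporter mRNA levels after 24 h chemical exposure are determined via RT-PCR with capillary electrophoresis. DMSO serves as baseline for bidirectional fitting.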

[6] = ATG_FoxO_CIS: Attagene CIS-FACTORIAL HepG2 Assay for human Forkhead box O (FoxO) (AID 2282943); settings: HepG2 Attagene cis-reporter, FoxO element, mRNA; actives raise or lower the signal
Procedure, shortened: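 Transfected HepG2 reporter cells exposed to test chemical for 24 h; reporter RNA measured by reverse transcription, PCR and fluorescent capillary electrophoresis; curves fitted for increases and decreases against DMSO.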

[7] = ATG_GATA_CIS: Attagene CIS-FACTORIAL HepG2 Assay for human GATA Binding Protein (AID 2282944); settings: HepG2 GATA cis-element reporter, Attagene multiplex mRNA; actives raise or lower the signal
Procedure, shortened: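 Measures endogenous transcription factor-driven reporter mRNA in HepG2 cells transiently carrying cis-regulated constructs. 24 h dosing; RNA via oligo(dT) reverse transcription, PCR, HpaI digestion, capillary electrophoresis; fitted relative to DMSO.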

[8] = ATG_GLI_CIS: Attagene CIS-FACTORIAL HepG2 Assay for human Zinc Finger Protein GLI1 (AID 2282945); settings: HepG2, Attagene cis-factorial reporter mRNA, GLI element; actives raise or lower the signal
Procedure, shortened: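 Transiently transfected HepG2 cells report endogenous transcription factor activity via cis-element-driven reporter units. After 24 h compound exposure, reporter mRNA was measured by RT-PCR with capillary electrophoresis; bidirectional fitting against DMSO baseline.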

[9] = target: Bile acid receptor (Homo sapiens) (UniProt Q96RI1); experiment: ATG_IR1_CIS: Attagene CIS-FACTORIAL HepG2 Assay for human Nuclear Receptor Subfamily 1 Group H Member 4 (NR1H4), IR1 submotif (AID 2282946); settings: IR1 reporter transcription, actives raise or lower the signal
Chain of Bile acid receptor (Homo sapiens) (Q96RI1 whole entry, looked up): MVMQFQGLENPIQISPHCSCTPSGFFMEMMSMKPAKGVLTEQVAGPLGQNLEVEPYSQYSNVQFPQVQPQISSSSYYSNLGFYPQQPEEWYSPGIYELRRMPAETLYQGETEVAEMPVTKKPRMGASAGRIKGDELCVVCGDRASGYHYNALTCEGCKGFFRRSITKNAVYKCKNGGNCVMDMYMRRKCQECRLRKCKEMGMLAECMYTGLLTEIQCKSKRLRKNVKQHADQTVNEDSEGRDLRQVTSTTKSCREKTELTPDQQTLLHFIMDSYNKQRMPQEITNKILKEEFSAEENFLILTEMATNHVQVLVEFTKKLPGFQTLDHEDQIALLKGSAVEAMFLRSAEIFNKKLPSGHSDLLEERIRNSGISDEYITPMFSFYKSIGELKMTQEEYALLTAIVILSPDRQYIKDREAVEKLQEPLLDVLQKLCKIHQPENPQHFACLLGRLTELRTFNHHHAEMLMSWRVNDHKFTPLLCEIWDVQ
Procedure, shortened: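 Fluorescence of capillary-separated, HpaI-digested RT-PCR reporter products gave IR1-element mRNA induction in HepG2 cells 24 h after dosing. Endogenous transcription factors drove the cis-regulated reporters; activity was fitted bidirectionally against DMSO.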

[10] = ATG_M_19_CIS: Attagene CIS-FACTORIAL HepG2 Assay for M19 Transcription Factor (Internal Marker) (AID 2282939); settings: HepG2 Attagene CIS-FACTORIAL M19 internal marker reporter; actives raise or lower the signal
Procedure, shortened: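 In this multiplexed cell assay, transiently transfected HepG2 reporter units report endogenous transcription-factor activity; after 24 hours of treatment, labelled reporter cDNA fragments are quantified by capillary electrophoresis and fitted bidirectionally against DMSO.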

SMILES	outcome [1]	outcome [2]	AC50 [3]	outcome [4]	outcome [5]	outcome [6]	outcome [7]	outcome [8]	outcome [9]	AC50 [1]	AC50 [5]	AC50 [8]	outcome [3]	outcome [10]	AC50 [7]
NC(=Nc1ccccc1)Nc1ccccc1	inactive	inactive	39.2 µM (active)	inactive	inactive	inactive	inactive	inactive	inactive						
O=C1OC(c2ccc(O)cc2)(c2ccc(O)cc2)c2ccccc21		inactive	20.8 µM (active)	inactive		inactive	inactive			176 µM (active)	177 µM (active)	159 µM (active)			
O=NO	inactive	inactive		inactive	inactive	inactive	inactive	inactive					inactive		
CN(C)CCCN1c2ccccc2Sc2ccc(Cl)cc21	inactive	inactive	13.2 µM (active)	inactive	inactive	inactive	inactive	inactive	inactive						
CC(C)NCC(O)c1ccc(O)c(O)c1 (centres undefined)	inactive			inactive	inactive	inactive	inactive	inactive					inactive	inactive	
CC1=C(C)S(=O)(=O)CCS1(=O)=O				inactive	inactive	inactive	inactive	inactive		100 µM (active)			inactive	inactive	
C#CC(O)C(CC)CCCC (centres undefined)	inactive			inactive	inactive	inactive		inactive					inactive	inactive	168 µM (active)
CC1(C)C(=O)NC(=O)N1CO	inactive			inactive	inactive	inactive	inactive	inactive					inactive	inactive	
CC(C)OC(=O)C(C)(C)Oc1ccc(C(=O)c2ccc(Cl)cc2)cc1	inactive	inactive	38.4 µM (active)	inactive	inactive	inactive	inactive	inactive	inactive						
CCC(C)N(C)C(=O)c1cc2ccccc2c(-c2ccccc2Cl)n1 (centres undefined)	inactive		62.5 µM (active)	inactive	inactive	inactive	inactive	inactive						inactive	
CC(C)c1cccc(C(C)C)c1NC(=O)NS(=O)(=O)c1cc(C(C)(C)O)co1	inactive	inactive		inactive	inactive	inactive	inactive	inactive	inactive				inactive		
CC(=O)CC(c1ccccc1)c1c(O)c2ccccc2oc1=O (centres undefined)	inactive	inactive		inactive	inactive	inactive	inactive	inactive					inactive		
CC(=O)OCC(COC(C)=O)OC(C)=O	inactive			inactive	inactive	inactive	inactive	inactive					inactive	inactive	
O=Cc1ccccc1C=O	inactive	inactive		inactive	inactive	inactive	inactive	inactive					inactive		
CS(=O)(=O)c1ccc([C@@H](C[C@H]2CCC(=O)C2)C(=O)Nc2cnccn2)cc1Cl	inactive	inactive		inactive	inactive	inactive	inactive	inactive					inactive		
O=C(Oc1ccccc1)c1cccc(C(=O)Oc2ccccc2)c1	inactive	inactive		inactive	inactive	inactive	inactive	inactive	inactive				inactive		
CC(N)=O	inactive			inactive	inactive	inactive	inactive	inactive					inactive	inactive	
CCCCOC(=O)CCCCC(=O)OCCCC	inactive	inactive		inactive	inactive	inactive	inactive	inactive					inactive		
CCCCCCCCCCCCCCOS(=O)(=O)O	inactive	inactive		inactive	inactive	inactive	inactive	inactive					inactive		
COC(=O)CCC(=O)OC	inactive	inactive		inactive	inactive	inactive	inactive	inactive	inactive				inactive		
Cc1c(C)c2c(c(C)c1O)CCC(C)(COc1ccc(CC3SC(=O)NC3=O)cc1)O2 (centres undefined)	inactive	inactive		inactive	inactive	inactive	inactive	inactive	inactive				inactive		
Cc1occc(=O)c1O	inactive			inactive	inactive	inactive	inactive	inactive					inactive	inactive	
c1ccc2occc2c1	inactive	inactive		inactive	inactive	inactive	inactive	inactive	inactive				inactive		
NCCOCCOCCN	inactive	inactive		inactive	inactive	inactive	inactive	inactive					inactive		
CCCCC(CC)COC(=O)CCCCCCCC(=O)OCC(CC)CCCC (centres undefined)	inactive	inactive		inactive	inactive	inactive	inactive	inactive	inactive				inactive		

SMILES	outcome [1]	outcome [2]	AC50 [3]	outcome [4]	outcome [5]	outcome [6]	outcome [7]	outcome [8]	outcome [9]	AC50 [1]	AC50 [5]	AC50 [8]	outcome [3]	outcome [10]	AC50 [7]
CO[C@@H]1COCC[C@@H]1N[C@@H]1CC[C@@](C(=O)N2CCc3ncc(C(F)(F)F)cc3C2)(C(C)C)C1	inactive			inactive	inactive	inactive	inactive	inactive					inactive	inactive	
C=CCc1ccc(OC)c(OC)c1	inactive	inactive		inactive	inactive	inactive	inactive	inactive	inactive				inactive		
CC(=O)OC1CC(C)OC(C)O1 (centres undefined)	inactive	inactive		inactive	inactive	inactive	inactive	inactive	inactive				inactive		
CCCCCCC(C=O)=Cc1ccccc1	inactive	inactive		inactive	inactive	inactive	inactive	inactive	inactive				inactive		
Cc1ccc(-c2cc(C(F)(F)F)nn2-c2ccc(S(N)(=O)=O)cc2)cc1	inactive			inactive	inactive	inactive	inactive	inactive					inactive	inactive	
Cc1cc(Cc2ccc(N)c(C)c2)ccc1N	inactive			inactive	inactive	inactive	inactive	inactive	inactive				inactive	inactive	
C/C=C/c1ccc(OC)cc1	inactive			inactive	inactive	inactive	inactive	inactive					inactive		
Cc1cc(SC2=C(O)C[C@@](CCc3ccc(N)cc3)(C(C)C)OC2=O)c(C(C)(C)C)cc1CO	inactive			inactive	inactive	inactive	inactive	inactive	inactive				inactive	inactive	
Cc1cn([C@H]2C=C[C@@H](CO)O2)c(=O)[nH]c1=O	inactive			inactive	inactive	inactive	inactive	inactive	inactive				inactive	inactive	
CCCCC(CC)COP(=O)(OCC(CC)CCCC)OCC(CC)CCCC (centres undefined)	inactive			inactive	inactive	inactive	inactive	inactive	inactive				inactive	inactive	
CN(C)C(=O)NC1(c2ccccc2)CCN(CC[C@@]2(c3ccc(F)c(F)c3)CN(C(=O)c3ccccc3)CCO2)CC1				inactive	inactive	inactive	inactive	inactive	inactive	162 µM (active)			inactive	inactive	
NC=O	inactive			inactive	inactive	inactive	inactive	inactive	inactive				inactive		
CCCCc1nc2cccnc2n1Cc1ccc(-c2ccccc2-c2nnn[nH]2)cc1	inactive			inactive	inactive	inactive	inactive	inactive	inactive				inactive	inactive	
CC(C)COC(=O)CCCCC(=O)OCC(C)C	inactive			inactive	inactive	inactive	inactive	inactive	inactive				inactive		
CCCC[C@H]1CN(CC2CCOCC2)C(=O)OC12CCN(C1(C)CCN(C(=O)c3c(C)ncnc3C)CC1)CC2	inactive			inactive	inactive	inactive	inactive	inactive					inactive		
CCCCCCCCCCCCCCCCO	inactive			inactive	inactive	inactive	inactive	inactive					inactive	inactive	
CSc1ccc(Oc2ccc(S(N)(=O)=O)cc2CN(C)C)cc1C	inactive			inactive	inactive	inactive	inactive	inactive	inactive				inactive		
O=C(O)CN(CC(=O)O)CC(=O)O	inactive			inactive	inactive	inactive	inactive	inactive	inactive				inactive	inactive	
N[C@@H](Cc1c[nH]c2ccccc12)C(=O)O	inactive			inactive	inactive	inactive	inactive	inactive					inactive		
CCc1cc(C2=C(C(=O)O)N(c3ccccc3C(F)(F)F)S(=O)(=O)c3ccccc32)cc2c1OCO2	inactive			inactive	inactive	inactive	inactive	inactive					inactive		
CCCCCCC(CCCCCCCCCCC(=O)OCC(COC(C)=O)OC(C)=O)OC(C)=O (centres undefined)	inactive			inactive	inactive	inactive	inactive	inactive	inactive				inactive		
O=C1CCCCC1	inactive			inactive	inactive	inactive	inactive	inactive					inactive		
Cn1cnc2c1c(=O)[nH]c(=O)n2C	inactive			inactive	inactive	inactive	inactive	inactive	inactive				inactive		
CCCCCCCC(=O)OC	inactive			inactive	inactive	inactive	inactive	inactive					inactive		
CC(=O)S[C@H](C(=O)N[C@H]1Cc2ccccc2[C@H]2CCC[C@@H](C(=O)O)N2C1=O)C(C)C	inactive			inactive	inactive	inactive	inactive	inactive	inactive				inactive	inactive	
